Bioassay records as filed in PubChem.
This is a sample that favours compounds with a hit; in the whole collection about 19% have one here.
TDP1 cell noCPT = qHTS for Inhibitors of human tyrosyl-DNA phosphodiesterase 1 (TDP1): qHTS in cells in absence of CPT; actives 15% (n = 420,000); DT40 Tdp1-/- hTDP1 cells, no CPT, ATP luminescence, 48 h; Potency, µM (doses to about 46.2 µM), for the others: top-dose activity change, negative = growth inhibition, most hits filed as inhibitors; note: potency is the fitted concentration of half-maximal effect; nearly all actives have a fitted effect of over 55% in size
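DT40 Tdp1-/-;hTDP1 cells, no CPT (DMSO vehicle only), 400 cells/well; compounds pin-transferred; ≥48 hr, 37 °C; CellTiter-Glo 30 min RT dark, luminescence read.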
DT40 TDP1 CPT = DT40-hTDP1 cell growth loss with CPT; AID 686979; Potency, µM (doses to about 46.2 µM), without a hit: at the highest dose activity change, negative = growth inhibition, actives largely listed as inhibitors; chicken DT40 Tdp1-/-;hTDP1 cells + 20 nM CPT, ATP luminescence, 48 h; actives 12% (n = 420,000); note: potency is the fitted concentration of half-maximal effect; nearly all actives have a fitted effect of over 55% in size
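Cell growth measured by CellTiter-Glo luminescence after a minimum 48 h, 37 C compound exposure with 20 nM CPT in Tdp1-knockout DT40 cells stably expressing hTDP1, seeded 400/well; qHTS titration format.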
HT1080 IDH1KD tx = kills HT-1080 cells with IDH1 knockdown; HT-1080 IDH1 knockdown viability, ATP luminescence, 48 h; Potency, µM (doses to about 46.1 µM), for inactives: at the highest dose activity, negative = toxicity, hits mostly cytotoxic; actives 2% (n = 360,000);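 note: potency is the fitted concentration of half-maximal effect; 0% = DMSO wells and -100% = cell-free medium wells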
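% activity derives from luminescence (CellTiter-Glo), normalised to DMSO and no-cell wells. HT-1080-IDH1KD cells, 750/well, had 48 h compound exposure at 37 °C.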
HT1080NT lethal = kills 2HG-producing HT-1080-NT fibrosarcoma cells. HT-1080-NT fibrosarcoma viability, CellTiter-Glo ATP luminescence, 48 h. Potency, µM (doses to about 46.1 µM), without a hit: top-dose activity, negative = less viability, most hits filed as cytotoxic. actives 1.6% (n = 360,000). AID 686970;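 note: NT is the 2HG producing partner of a matched IDH1 knockdown line; potency is the fitted concentration of half-maximal effect; 0% = DMSO-treated cells and -100% = media-only wells without cells; nearly all actives have a fitted effect of over 55% in size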
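HT-1080-NT; 750 cells/well; 5% FBS RPMI; 48 h compound, 37 degrees C; CellTiter-Glo luminescence; curve fitting and curve-class assignment.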
ELG1 DNA repair = ELG1-dependent DNA repair inhibition; HEK293T ELG1-luciferase reporter, luminescence, 16 h; DNA damage induced by 5-fluorouridine; AID 504467; actives 2.3% (n = 330,000); Potency, µM (top dose mostly 46.1 µM), inactives show top-dose activity change, negative = inhibition, usual class: inhibitors; note: potency is the fitted concentration of half-maximal effect; nearly all actives have a fitted effect of over 55% in size
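Quantitative HTS, concentration-response format. 2,000 cells/well co-treated with 5-fluorouridine and compound, 16 hr in 5% CO2 at 37 °C; ONE-Glo luminescence read after 30 min.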
IL1B secr inh = inhibitors of inflammasome signaling (IL-1 beta secretion); THP-1 LPS/ATP IL-1B secretion, AlphaLISA, 16 h; hits give low values; activity change, % at 57.5 µM; actives 4.7% (n = 360,000); in the data active = activity change below about -50%; inconclusive = mostly about -30% to -49%
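THP-1 cells pretreated 1 hr with compounds (up to 57.5 uM final), then stimulated with LPS (250 ng/mL final) plus ATP (1.25 mM final); secreted IL-1B measured by AlphaLISA after 16 hr, decreased signal indicating inhibition.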
Numbers without * were called inactive; ? = inconclusive; / = not tested or not shown; [ ] = another dose, or the depositor's remark. Unless noted, calls come from the whole dose curve; as a rule, active = well fitted curve in the direction sought with a large enough effect; inconclusive = small, poorly fitted or top-dose-only effect, or another doubt; inactive = no such curve, though single readings can be large; an effect the other way counts as inactive or inconclusive. Unless noted, % is set by controls: 0 for no effect and ±100 for the full control effect.

SMILES	TDP1 cell noCPT	DT40 TDP1 CPT	HT1080 IDH1KD tx	HT1080NT lethal	ELG1 DNA repair	IL1B secr inh
COc1ccccc1C(=O)NCC(=O)N=Nc1c(O)n(C(C)C)c2ccccc12	18µM*	?	4%	-3%	-4%	-7
CC(NC(=O)Cc1ccc(NC(=O)N2CCSc3ncccc32)cc1)c1ccccc1 (centres undefined)	?	-30%	/	/	/	/
CSc1ccc(CCNC(=O)C(C)n2c(C)c3cnn(-c4ccccc4)c(=O)c3c2C)cc1 (centres undefined)	?	26µM*	/	/	/	/
Cc1ccc(CNc2nc(C)nc3sc4c(c23)CCC4)cc1	18µM*	23µM*	0%	3%	?	3
CCOc1ccc(C(=O)Nc2ccc(-n3nncc3-c3ccccc3)cc2)cc1OCC	15µM*	18µM*	/	/	/	/
CCOC(=O)C1CC2CC(C1)CN(C(=O)C1CCCCC1)C2 (centres undefined)	-4%	-14%	0%	8%	9%	15
COC(=O)c1cc(Nc2cc(C)c3c(O)cccc3n2)cc(C(=O)OC)c1	13µM*	21µM*	-13%	-26%	?	-21
Cc1ccc(S(=O)(=O)N2CCN(C(=O)COC(=O)COc3ccc(Cl)cc3C)CC2)c(C)c1	-20%	-7%	9%	-1%	/	8
O=C(C[N+]1(CC(O)c2ccccc2)CCCCC1)c1ccccc1 (centres undefined)	-10%	?	/	/	/	/
COc1ccc(CNC(=O)C2CCCN(S(=O)(=O)c3c(C)noc3/C=C/N(C)C)C2)cc1 (centres undefined)	1%	2%	11%	1%	16%	11
COCCNc1nc2c(c(=O)n(C)c(=O)n2C)n1CCCc1ccccc1	10µM*	15µM*	-1%	1%	/	24
COc1ccc(S(=O)(=O)c2ccc(OC)cc2)cc1	-28%	?	-4%	0%	-11%	-11
CCC(=O)c1ccc(OCC(=O)OCC(=O)N(C)CC(=O)Nc2ccc(F)cc2)cc1	2%	-18%	5%	-9%	1%	19
Cc1cccc(N2CCN(C(=O)Cn3ncc4c([nH]c5ccccc54)c3=O)CC2C)c1 (centres undefined)	15µM*	?	/	/	/	/
COC(=O)c1ccccc1NC(=O)c1ccccc1OC	-25%	-8%	-3%	-6%	10%	0
COc1cc2nc(CN3CCN(S(=O)(=O)c4c(F)cccc4F)CC3)[nH]c(=O)c2cc1OC	-15%	-15%	-3%	-4%[9.24 µM]	5.8µM*	-17
O=C1CC(N2CCN(c3ccccc3)CC2)C(=O)N1c1cccc(Cl)c1 (centres undefined)	-6%	-3%	2%	3%	4%	30
COC(=O)c1ccc(C)c(NC(=O)c2c(-c3ccccc3)noc2C)c1	-17%	-15%	0%	-3%	2%	17
O=C(NCCc1c[nH]c2ccccc12)C(=O)NCC1OCCCN1S(=O)(=O)c1ccccc1 (centres undefined)	16µM*	-79%	-13%	-1%	?	0
COc1ccc(NC(=O)c2ccc3oc(=O)c(S(=O)(=O)c4ccc(C)cc4)cc3c2)cc1OC	-10%	18%	/	/	/	/
CCOc1ccc2nc3sc(C(=O)N4CCOCC4)c(N)c3cc2c1	?	-19%	-2%	-10%	10%	?
Cc1cc(C)nc(SC2CC(=O)N(c3ccc(C)c(C)c3)C2=O)n1 (centres undefined)	15µM*	?	16µM*	?	-2%	64
Cc1cccc(NC(=O)c2oc3ccccc3c2NC(=O)c2cc(=O)c3ccc(C)cc3o2)c1	0%	10%	/	/	/	/
COc1ccc(Cc2nc3ccc(C(=O)NCc4cc(C)no4)cc3o2)cc1OC	?	?	-3%	-9%	20%	25
N/C(=N\OC(=O)c1ccccc1Cl)c1ccncc1	-14%	-28%	-14%	-19%	23µM*	29
